TLR4-MyD88 BLA – inhibitors of TLR4-MyD88 association in cells, primary screen, cell-based, HeLa CL3-4, BLA complementation, FRET ratio; Toll-like receptor 4 (Homo sapiens) + Myeloid differentiation primary response protein …; HeLa CL3-4 TLR4/MyD88 BLA complementation; inhibition, % at 8.4 µM; 200,000 compounds, 0.18% hits; in the data active = inhibition above about 25%
TMEM16A act – TMEM16A chloride channel activators or potentiators, primary screen, cell-based, HTS | 340,000 compounds, 0.3% hits | HEK293 TMEM16A/YFP-H148Q/I152L, iodide quench fluorescence; stronger effect = lower value | B-score at 10 µM | AID 623877, 2012 | Anoctamin-1 (Mus musculus), Q8BHY3;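 active = fluorescence-ratio B-score plate-corrected deviation score at least 3 library SD below zero, with starting fluorescence score within 5 deviations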;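 note: channel opened by trigger with iodide after compound preincubation; score built on the fluorescence ratio of max minus min over baseline; more negative score means more quench and so TMEM16A activation or potentiation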
TLR9-MyD88 inh – inhibitors of TLR9-MyD88 association in cells, primary screen, cell-based, CHO, BLA complementation, fluorescence; inhibition, % at 4.98 µM; CCF4 FRET ratio; 340,000 compounds, 0.21% hits; AID 504734, 2011; Toll-like receptor 9 (Homo sapiens) + Myeloid differentiation primary response protein …;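 active = inhibition above the mean over all tested compounds plus 3 SD, cut at about 21% in these data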
NOD2-RIPK2 inh – NOD2-RIPK2 binding disruptors in cells, primary screen, fluorescence, CHO cells, BLA complementation | AID 624267, 2012 | Receptor-interacting serine/threonine-protein kinase 2 (Homo sapiens), O43353 | 360,000 compounds, 0.38% hits | CCF4 ratio | inhibition, % at 4.98 µM; in the data active = inhibition above about 21%
ANO1 block – TMEM16A chloride channel inhibitors, primary screen, cell-based, HTS | HEK293 TMEM16A/YFP iodide influx fluorescence, ionomycin | normalized B-score (activity score, 25-100; higher = stronger inhibition) at 10 µM | 310,000 compounds, 1.2% hits | AID 588511, 2011 | Anoctamin-1 (Mus musculus), Q8BHY3;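 active = ratio plate-corrected score three or more library SD toward inhibition, starting fluorescence score within five deviations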;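 note: score derived from kinetic fluorescence span divided by baseline fluorescence per well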
GRK2 inh – compounds blocking aptamer binding on GRK2 – biochemical, human GRK2, bead flow cytometry, HTS, primary screen; Beta-adrenergic receptor kinase 1 (Homo sapiens), P25098; FAM-aptamer displacement from GRK2; inhibition of aptamer binding, % at 10 µM; 330,000 compounds, 0.59% hits; AID 488847, 2010;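 active = inhibition of aptamer binding above 40%, roughly 3 SD of noise, on plates passing a quality check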;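 note: median bead fluorescence of bound FAM aptamer so fluorescent compounds give negative values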
TLR4 MyD88 cnf – TLR4-MyD88 association inhibitors, retest, confirmation, cell-based, HeLa CL3-4, BLA complementation, FRET ratio; inhibition, % at 8.4 µM; 350 compounds, 50% hits; CCF4 FRET ratio; shares compounds with TLR4-MyD88 BLA;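 active = mean inhibition across three repeat runs above about 25% carried over from the earlier screen, limit read from the data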
BLA inh HeLa – inhibits beta-lactamase activity, counter-screen to TLR4-MyD88 binding inhibitors. 350 compounds, 63% hits. shares compounds with TLR4-MyD88 BLA. AID 1237. inhibition, % at 8.4 µM. HeLa BLA reporter, CCF4 FRET ratio;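 active = mean inhibition over three repeats above about 26% taken from the earlier screen, limit read from the data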;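 note: HeLa cells stably expressing beta-lactamase reporter as counterscreen for TLR4-MyD88 inhibitors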
TLR9-MyD88 conf – TLR9-MyD88 association inhibitors, retest, confirmation, cell-based, CHO, BLA complementation, fluorescence, triplicate; shares compounds with TLR9-MyD88 inh; CCF4 FRET ratio; inhibition, % at 4.98 µM; 680 compounds, 51% hits; AID 540250, 2011;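 active = mean inhibition across three repeats above about 21% taken from the earlier screen, limit read from the data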;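 note: blue over green emission ratio reports constitutive TLR9 MyD88 association via BLA complementation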
BLA counter-1 – beta-lactamase reporter inhibitors in CHO cells, artefact control for TLR9-MyD88 binding inhibitor project, cell-based, fluorescence | AID 540251, 2011 | 680 compounds, 7% hits | shares compounds with TLR9-MyD88 inh | inhibition, % at 4.98 µM | CHO-BLA cells, CCF4 FRET ratio, BLA reporter;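 active = mean inhibition above a 50% cutoff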;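 note: counterscreen of TLR9-MyD88 hits on CMV-driven BLA in CHO-K1 cells; higher means less blue over green ratio so more BLA blockade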
TLR9 CHO cytotox – CHO cell viability loss – luminescence, single concentration, cytotoxicity control for TLR9-MyD88 binding inhibitor project; TLR9-MyD88 CHO cells cytotoxicity; AID 588336, 2011; inhibition, % at 4.98 µM; shares compounds with TLR9-MyD88 inh; 680 compounds, 39% hits; in the data active = inhibition above about 11%
NOD2 RIPK2 conf – NOD2-RIPK2 binding disruptors, retest, confirmation, fluorescence, CHO cells, BLA complementation, triplicate. 1,200 compounds, 70% hits. shares compounds with NOD2-RIPK2 inh. inhibition, % at 4.98 µM. CCF4 FRET;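 active = mean inhibition across replicates above a set limit taken from the earlier primary screen, cut at about 21% in these data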
BLA counter-2 – hits BLA reporter in NOD2-RIPK2 inhibitor counterscreen; shares compounds with NOD2-RIPK2 inh; CHO BLA reporter, CCF4 FRET ratio; inhibition, % at 4.98 µM; 1,200 compounds, 57% hits;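 active = mean inhibition above the low-control mean inhibition plus three low-control SD, cut at about 11% in these data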
A number is an active result; - = inactive; . = no result given. Shown are actives, neighbours in structure and some others; about 2.2% of the full set was active somewhere.

SMILES	TLR4-MyD88 BLA	TMEM16A act	TLR9-MyD88 inh	NOD2-RIPK2 inh	ANO1 block	GRK2 inh	TLR4 MyD88 cnf	BLA inh HeLa	TLR9-MyD88 conf	BLA counter-1	TLR9 CHO cytotox	NOD2 RIPK2 conf	BLA counter-2
CCOC(=O)c1cc(C)nc(Sc2ccc(C)cc2)c1C#N	.	-	-	-	-	-	.	.	.	.	.	.	.
COc1ccc(NC2c3ccccc3C(=O)N2Cc2ccco2)cc1OC (stereo unspecified)	-	-	-	-	-	-	.	.	.	.	.	.	.
COc1ccc(-c2ccc3c(N)c(C(=O)c4cccc(OC)c4)sc3n2)cc1	31	-	-	25	-	-	28	57	.	.	.	45	56
CC(OC(=O)c1cccnc1SCc1cc(=O)n2ccccc2n1)c1ccccn1 (stereo unspecified)	-	-	-	-	-	-	.	.	.	.	.	.	.
CN(C)CCCNc1ncnc2sc(-c3ccccc3)cc12	.	-	-	-	-	-	.	.	.	.	.	.	.
Cc1ccc(S(=O)(=O)N2CCOCC2)cc1C(=O)N1C(=O)c2cccc(N)c2C1=O	-	-	-	-	-	-	.	.	.	.	.	.	.
CC(=O)N(CCc1ccccc1C)Cc1cc2cc(C)ccc2[nH]c1=O	.	-	-	-	-	-	.	.	.	.	.	.	.
COc1ccc(C2=CC(c3ccc(Cl)cc3)n3cnnc3N2)cc1OC (stereo unspecified)	39	-	50	47	-	-	26	49	-	-	-	-	-
NC(Cc1ccccc1)c1csc(Nc2nccc(C(F)(F)F)n2)n1 (stereo unspecified)	.	.	.	-	.	.	.	.	.	.	.	.	.
CCN(CC)c1ccc2cc(-c3nc4ccccc4n3C)c(=O)oc2c1	49	-	33	44	-	-	58	87	41	-	39	69	75
Cc1cc(C)c[n+](CC(=O)c2ccc(C)c([N+](=O)[O-])c2)c1	.	-	-	-	-	-	.	.	.	.	.	.	.
CCN(CC)c1ccc(/C=c2\sc3nc4ccccc4n3c2=O)c(O)c1	30	-	34	37	.	.	-	50	21	-	-	46	56
CCOCCCNC(=S)N1CCN(c2nc(-c3ccccc3)cs2)CC1	.	-	-	-	-	-	.	.	.	.	.	.	.
O=C(Nc1cccc(C(F)(F)F)c1)c1csc([C@H]2C[C@H](O)[C@@H](CO)O2)n1	.	.	.	-	.	.	.	.	.	.	.	.	.
N#Cc1cn(Cc2ccco2)c(=O)[nH]c1=O	.	-	-	-	.	.	.	.	.	.	.	.	.
CCC(Oc1ccccc1C)C(=O)N1CCCN(C)CC1 (stereo unspecified)	.	-	-	-	-	-	.	.	.	.	.	.	.
OC[C@H]1OC(O)C[C@@H](O)[C@@H]1O (stereo partly specified)	.	-	-	-	-	-	.	.	.	.	.	.	.
COc1ncccc1-c1ccc2nncn2c1	.	.	.	-	.	.	.	.	.	.	.	.	.
CCCCNC(=O)N1CCCN(c2ccc(C#N)cn2)CC1	.	-	-	-	-	-	.	.	.	.	.	.	.
Cc1c(Nc2cc(Cl)c3nonc3c2[N+](=O)[O-])c(=O)n(-c2ccccc2)n1C	38	-	50	84	.	.	29	-	48	-	98	56	31
CN(/C(=N\S(=O)(=O)c1ccccc1)C(F)(F)F)c1ccccc1	-	-	-	-	-	-	.	.	.	.	.	.	.
Nc1cccc2c1C(=O)N(CC(=O)NC13CC4CC(CC(C4)C1)C3)C2=O	31	-	-	39	-	-	-	37	.	.	.	44	47
CCC(=O)OCCNc1cc(Sc2nc3ccccc3[nH]2)c2nonc2c1[N+](=O)[O-]	29	-	56	80	-	-	-	-	.	.	.	93	48
CC(C)(C)c1ccc(C(=O)Nc2cccc3c(=O)[nH][nH]c(=O)c23)cc1	29	-	35	50	-	-	28	51	-	-	-	42	48
CC(=O)Nc1nc2n(n1)C(c1ccc(F)cc1)C=C(c1ccccc1)N2 (stereo unspecified)	34	-	41	41	-	-	36	56	-	-	-	-	-
O=C(C1=NN(c2ccccc2)C2C(=O)N(c3ccccc3Cl)C(=O)C12)c1ccccc1 (stereo unspecified)	38	-	28	42	-	-	-	27	-	-	-	47	48
O=C(Cc1ccc(F)cc1)Nc1nc(-c2ccc(F)c(F)c2)cs1	.	-	-	-	-	-	.	.	.	.	.	.	.
Cc1ccc(C(=O)NC(C)c2ccc(F)cc2)cc1 (stereo unspecified)	-	-	-	-	-	-	.	.	.	.	.	.	.
CCCc1cc(=O)[nH]c2nnc(SCC(=O)Nc3cc(C)on3)n12	.	-	-	-	-	-	.	.	.	.	.	.	.
Oc1c(Cl)cc(Cl)cc1/C=C/c1ccc2cccc(O)c2n1	34	-	27	37	-	-	-	43	-	-	-	47	54

Screening results: PubChem BioAssay, several laboratories
